Bioassay records from PubChem BioAssay.
LDHA block = inhibitors of human lactate dehydrogenase A; P00338; purified LDHA, NADH/diaphorase-resazurin fluorescence; stronger effect = lower value; activity change, % (values are at about 110 or 230 µM); actives 0.15% (n = 480,000); AID 1347041; in the data active = activity change below about -30%; inconclusive = mostly about -25% to -30%;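 also: plate controls were DMSO wells for no effect and wells without enzyme for full effect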
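Remaining NADH was detected by diaphorase (0.133 mg/mL) converting 37 µM resazurin to fluorescent resorufin, read at 0 and 20 minutes. The preceding 5-minute room-temperature reaction used 2 nM LDHA, 0.2 mM sodium pyruvate and 0.06 mM NADH at pH 7.4.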
TDP1 cell noCPT = qHTS for Inhibitors of human tyrosyl-DNA phosphodiesterase 1 (TDP1): qHTS in cells in absence of CPT | DT40 Tdp1-/- hTDP1 cells, no CPT, ATP luminescence, 48 h | Potency, µM (series often up to 46.2 µM), for inactives: at the highest dose activity change, negative = growth inhibition, most hits filed as inhibitors | actives 15% (n = 420,000); also: potency is read from the fitted curve at half-maximal effect; nearly all actives have a fitted effect of over 55% in size
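Luminescent ATP content (CellTiter-Glo) served as the growth readout. Knockout chicken DT40 cells expressing human TDP1 were exposed to compounds without camptothecin for a minimum 48 hr at 37 °C.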
IL1B secr inh = blocks inflammasome-driven IL-1 beta release; THP-1 LPS/ATP IL-1B secretion, AlphaLISA, 16 h; stronger effect = lower value; activity change, % at 57.5 µM; actives 4.7% (n = 360,000); AID 743279; in the data active = activity change below about -50%; inconclusive = mostly about -30% to -49%
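THP-1 cells pretreated 1 hr with compounds (up to 57.5 uM final), then stimulated with LPS (250 ng/mL final) plus ATP (1.25 mM final); secreted IL-1B measured by AlphaLISA after 16 hr, decreased signal indicating inhibition.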
TDP1 cell CPT = growth inhibition of DT40 Tdp1-/-;hTDP1 cells with camptothecin (screen for TDP1 inhibitors) | chicken DT40 Tdp1-/-;hTDP1 cells + 20 nM CPT, ATP luminescence, 48 h | actives 12% (n = 420,000) | Potency, µM (titrated, usually from 46.2 µM), for inactives: at the highest dose activity change, negative = growth inhibition, usual class: inhibitors; also: potency is read from the fitted curve at half-maximal effect; nearly all actives have a fitted effect of over 55% in size
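Chicken DT40 Tdp1-/- cells complemented with human TDP1, 400 cells/well, exposed to compounds plus 20 nM camptothecin for at least 48 h at 37 C; viability read as ATP content by CellTiter-Glo luminescence.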
RORg inh = inhibitors of mouse ROR gamma transcriptional activity; actives 5.4% (n = 310,000); Drosophila S2 Gal4-RORgamma UAS-luciferase reporter, 20 h; P51450; Potency, µM (series often up to 53.6 µM), for inactives: at the highest dose activity change, negative = inhibition, most hits filed as inhibitors; also: potency is read from the fitted curve at half-maximal effect; nearly all actives have a fitted effect of over 60% in size
Target sequence (P51450 whole entry, looked up, the tested form may be a part): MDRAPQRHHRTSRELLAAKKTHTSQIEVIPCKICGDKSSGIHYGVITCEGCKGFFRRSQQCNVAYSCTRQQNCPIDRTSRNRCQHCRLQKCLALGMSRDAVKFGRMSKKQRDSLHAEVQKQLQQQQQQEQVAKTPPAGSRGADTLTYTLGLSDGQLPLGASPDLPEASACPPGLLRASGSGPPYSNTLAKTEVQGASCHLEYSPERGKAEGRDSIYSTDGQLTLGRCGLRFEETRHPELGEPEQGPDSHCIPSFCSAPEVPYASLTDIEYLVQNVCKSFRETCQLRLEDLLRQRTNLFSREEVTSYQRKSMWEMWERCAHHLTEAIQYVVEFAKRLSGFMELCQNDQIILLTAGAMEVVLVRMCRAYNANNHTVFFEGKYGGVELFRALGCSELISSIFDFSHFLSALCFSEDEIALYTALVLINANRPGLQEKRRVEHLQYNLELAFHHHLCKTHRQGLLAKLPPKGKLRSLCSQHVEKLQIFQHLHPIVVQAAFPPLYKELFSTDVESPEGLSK
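Compounds are pin-transferred onto Drosophila Schneider cells expressing a copper-inducible Gal4–ROR gamma transactivation domain fusion. After 1 hr, copper sulfate is added to 700 uM final; luciferase is read 20 hr later.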
VP16 counter = counter-screen for ROR gamma inhibitors: Gal4-VP16 reporter | Drosophila S2 Gal4-VP16 UAS-luciferase, luminescence, 20 h | Potency, µM (doses to about 53.6 µM), for the others: at the highest dose activity, negative = inhibition, actives largely listed as inhibitors | actives 3.5% (n = 310,000);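 also: Gal4-VP16 expression switched on by copper sulfate through the metallothionein promoter; potency is read from the fitted curve at half-maximal effect; nearly all actives have a fitted effect of over 50% in size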
* = called active by the depositor; ? = inconclusive; . = not tested or not shown; [ ] = another dose, or the depositor's remark. Sampled rows, rich in hits. Any-hit rate of the full collection: about 18%. Unless noted, calls follow the shape of the dose curve; as a rule, active = well fitted curve in the direction sought with a large enough effect; inconclusive = small, poorly fitted or top-dose-only effect, or another doubt; inactive = no such curve, though single readings can be large; an effect the other way counts as inactive or inconclusive. Unless noted, % is scaled to controls: 0 for no effect and ±100 for the full control effect.

SMILES	LDHA block	TDP1 cell noCPT	IL1B secr inh	TDP1 cell CPT	RORg inh	VP16 counter
O=S(=O)(O)c1cccc2c(N=Nc3ccc(O)c4ncccc34)cccc12	0	11%	0	?	?	-16%
COc1ccc(F)cc1C1=NN(C(=O)C(C)C)C(c2ccc3nccnc3c2)C1 (stereo not given)	3	.	.	.	.	.
CC(=O)Nc1c(Br)cc2c(c1Br)Cc1cc(Br)ccc1-2	-8	13µM*	-15	-28%	.	.
O=[N+]([O-])c1cc2c(cc1[N+](=O)[O-])OCCOCCOCCOCCO2	2	-2%	-86*	-22%	-19%	-9%
CC1(C)Cc2ccccc2-c2nc(NCCO)n(-c3ccccc3)c(=O)c21	-4	18µM*	-16	18µM*	-22%	-1%
Cc1cccc(-c2noc(-c3ccccc3C(=O)NCc3ccco3)n2)c1	0	21µM*	?	21µM*	-18%	?
CCOC(=O)c1cc(-c2ccccc2)n(CC(=O)NC2CCC(C)CC2)c1C (stereo not given)	-3	12µM*	.	15µM*	.	.
COc1ccc(-c2c(NC(=O)c3cccs3)oc3ccccc3c2=O)cc1	-25	.	.	.	.	.
CN(C)CCCNc1oc(-c2cccs2)nc1C#N	-8	.	.	.	.	.
COc1cccc(NC(=O)C(=O)NCC(c2ccc3c(c2)OCO3)N2CCOCC2)c1 (stereo not given)	3	16µM*	.	?	.	.
NS(=O)(=O)c1ccc(NC(=S)NCc2ccc(F)cc2)cc1	-3	-16%	31	-12%	15%	1%
Cc1cc(C)n(-c2nc3c(c(=O)n(Cc4cccc5ccccc45)c(=O)n3C)n2C)n1	-1	.	.	.	.	.
CCCn1c(C)cc(C(=O)COC(=O)c2cc(C)nc3ccccc23)c1C	3	.	.	.	.	.
CSc1nnc2c(n1)OC1(Nc3ccccc3-2)C(=O)Nc2ccccc21 (stereo not given)	-3	16µM*	10	?	29%	-4%
O=C(Nc1nnc(Cc2ccccc2)s1)c1cc(=O)c2ccccc2o1	0	.	.	.	.	.
COc1ccc(NC(=O)CCCn2c(=O)c3sccc3n(Cc3ccc(C)cc3C)c2=O)cc1	-1	16µM*	-30	21µM*	12%	0%
O=C(CCC(=O)c1ccc2c(c1)OCCO2)NC1CCCCC1	7	.	.	.	.	.
CCOC(=O)C1=CCC(c2ccc(C)cc2)N(S(=O)(=O)c2ccc(C)cc2)C1 (stereo not given)	-1	18µM*	28	23µM*	.	.
Cc1nn(C)c(C)c1/C=C(/C(=O)C(C)C)n1cncn1	-1	-2%	0	-1%	12%	12%
COc1cc(/C=N/O)ccc1OCC(=O)Nc1c(C)cc(C)cc1C	1	.	.	.	.	.
CCN(C(N)=S)c1ccccc1	-6	-3%	7	-22%	11µM*	-14%
CCCNC(=O)C1(C)CCN(C(=O)COCc2ccccc2)C1 (stereo not given)	-5	0%	-56*	-4%	.	.
c1ccc(-c2nc(-c3ccccn3)nc(-c3ccccn3)n2)nc1	1	15µM*	-14	?	-40%	-14%
CCOC(=O)N1CCN(C2=C(NS(=O)(=O)c3ccc(C)cc3)C(=O)c3ccccc3C2=O)CC1	12	?	11	8.2µM*	-7%	-2%
CC(c1ccc(F)cc1)N(C)C(=O)c1ccc(S(=O)(=O)N(C)C)cc1 (stereo not given)	-2	.	.	.	.	.
